Data as given in PubChem BioAssay AID1159580 (chemical genetic matrix, 2015).
Hit rate of the full screen: of about 5,500 compounds, about 2,000 (36%) were called active. Inconclusive results (about 18%) are left out. Cut-off read from the data, not from the text of the source: active = normalized growth mostly below about 0.91 (no sharp cut-off); inconclusive = no clear call, values can overlap the other calls; inactive = mostly above about 0.92. The list shows a part of the results.

Assay: chemical genetic growth profiling, strain panel (AID 1159580);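 note: tested at 20 µM; growth read once vehicle control cultures reached saturation at 30 °C; 1 = growth at the plate median or of vehicle wells; lower values mean less growth of the strain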
Conditions: growth OD
[1] = S. cerevisiae deletion strains, locus YAL013W, strain DEP1, active compounds read low
[2] = S. cerevisiae deletion strains, locus YBR229C, strain ROT2, active compounds read low
[3] = S. cerevisiae deletion strains, locus YDL101C, strain DUN1, active compounds read low
[4] = S. cerevisiae deletion strains, locus YDR150W, strain NUM1, active compounds read low
[5] = S. cerevisiae deletion strains, locus YEL061C, strain CIN8, active compounds read low
[6] = S. cerevisiae deletion strains, locus YGR078C, strain PAC10, active compounds read low
[7] = S. cerevisiae deletion strains, locus YHR030C, strain SLT2, active compounds read low
[8] = S. cerevisiae deletion strains, locus YHR087W, strain rtc3, active compounds read low
[9] = S. cerevisiae deletion strains, locus YJL187C, strain SWE1, active compounds read low
[10] = S. cerevisiae deletion strains, locus YJR043C, strain POL32, active compounds read low
[11] = S. cerevisiae deletion strains, locus YJR075W, strain HOC1, active compounds read low
[12] = S. cerevisiae deletion strains, locus YLR039C, strain RIC1, active compounds read low
[13] = S. cerevisiae deletion strains, locus YLR058C, strain SHM2 (second series), active compounds read low
[14] = S. cerevisiae deletion strains, locus YLR085C, strain ARP6, active compounds read low
[15] = S. cerevisiae deletion strains, locus YLR262C, strain YPT6, active compounds read low
[16] = S. cerevisiae deletion strains, locus YML094W, strain GIM5, active compounds read low
[17] = S. cerevisiae deletion strains, locus YMR219W, strain ESC1, active compounds read low
[18] = S. cerevisiae deletion strains, locus YMR263W, strain SAP30, active compounds read low
[19] = S. cerevisiae deletion strains, locus YNL128W, strain TEP1, active compounds read low
[20] = S. cerevisiae deletion strains, locus YNL153C, strain GIM3, active compounds read low
[21] = S. cerevisiae deletion strains, locus YNL298W, strain CLA4 (second series), active compounds read low
[22] = S. cerevisiae deletion strains, locus YNL322C, strain KRE1, active compounds read low
[23] = S. cerevisiae deletion strains, locus YNR030W, strain Alg12, active compounds read low
[24] = S. cerevisiae deletion strains, locus YOL006C, strain TOP1, active compounds read low
[25] = S. cerevisiae deletion strains, locus YPL055C, strain LGE1, active compounds read low
[26] = S. cerevisiae deletion strains, locus YPL241C, strain CIN2, active compounds read low
[27] = S. cerevisiae deletion strains, locus YPR135W, strain CTF4, active compounds read low
[28] = S. cerevisiae strains, strain wild type, active compounds read low
[29] = S. cerevisiae deletion strains, locus YDL134C, strain PPH21, active compounds read low
[30] = S. cerevisiae deletion strains, locus YKL190W, strain CNB1, active compounds read low

Measured: normalized growth

COC(=O)c1cn(Cc2ccc(C(F)(F)F)cc2)cc(F)c1=O
inactive: [1] 1.02 | [2] 0.996 | [3] 0.996 | [4] 0.923 | [5] 0.998 | [6] 1 | [7] 1.08 | [8] 1 | [9] 1.04 | [10] 0.99 | [11] 1 | [12] 1.02 | [13] 0.996 | [14] 1.09 | [15] 1.04 | [16] 1.03 | [17] 1 | [18] 0.931 | [19] 1.01 | [20] 0.988 | [21] 1.02 | [22] 1.01 | [23] 1.02 | [24] 1.04 | [25] 0.921 | [26] 1.01 | [27] 1.05 | [28] 1.02

Cc1onc(-c2c(Cl)cccc2Cl)c1C(=O)N1CCN(c2ncccc2C(F)(F)F)CC1
inactive: [1] 1.01 | [2] 1 | [3] 1.03 | [29] 0.988 | [4] 0.997 | [5] 1.03 | [6] 1 | [7] 0.908 | [8] 1 | [9] 0.992 | [10] 0.966 | [11] 0.999 | [30] 1 | [12] 0.99 | [13] 0.983 | [14] 0.921 | [15] 0.964 | [16] 1.11 | [17] 0.991 | [18] 0.977 | [19] 1 | [20] 1 | [21] 0.997 | [22] 0.994 | [23] 0.966 | [24] 0.934 | [25] 1.06 | [26] 0.99 | [27] 1.08 | [28] 0.972

CCOC(=O)c1c(SC)[nH]c2c(C(F)(F)F)cccc2c1=O
inactive: [1] 0.996 | [2] 0.991 | [3] 0.99 | [29] 0.959 | [4] 0.939 | [5] 1.02 | [6] 0.998 | S. cerevisiae deletion strains, locus YGR229C, strain SMI1, active compounds read low 0.989 | [7] 0.975 | [8] 0.975 | [10] 0.982 | [11] 0.992 | [30] 1 | [12] 0.917 | [13] 1 | [14] 0.977 | [15] 0.997 | [16] 0.986 | [17] 1 | [18] 1.03 | [20] 0.986 | [21] 1.01 | [22] 1 | [23] 0.977 | [25] 0.936 | [26] 0.982 | [27] 0.927
